Laboratory results from the supplement of paper PMC12350171.
Where a name gives a salt, the structure may show the parent alone. A number with no mark means an inactive call.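 The calls were made as follows: active = AUC significantly below DMSO controls by Student t-fit with adjusted P under 0.01; inactive = not significantly reduced.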

Tested on: Haemophilus parainfluenzae
Assay: growth AUC normalised to DMSO control (fraction of control); higher = less growth inhibition, active = hit call of the paper
Conditions: 20 µM
Procedure, shortened: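 Pathogens passaged twice anaerobically were inoculated at a starting OD578 of 0.01 into pre-reduced mGAM plates with drug at 20 μM and 1% DMSO, sealed with breathable membranes. Haemophilus parainfluenzae medium was supplemented with hemin and NAD. OD578 was read hourly for 24 h, with three biological replicates. Growth-curve AUC was computed by the trapezoidal rule up to the exponential-to-stationary transition and normalised to DMSO controls on the same plate.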

SMILES | growth AUC normalised to DMSO control
CCCNC(C)C(=O)Nc1ccccc1C (stereo not given) [Prilocaine hydrochloride] | 1.01
Cc1cc(C(C)(C)CC(C)(C)C)ccc1OCCOCC[N+](C)(C)Cc1ccccc1 [Methyl benzethonium chloride] | 0.994
Nc1ccn([C@@H]2CS[C@H](CO)O2)c(=O)n1 [Lamivudine] | 0.999
CC(C)CC(=O)N[C@H](C(=O)N[C@H](C(=O)N[C@@H](CC(C)C)[C@@H](O)CC(=O)N[C@@H](C)C(=O)N[C@@H](CC(C)C)[C@@H](O)CC(=O)O)C(C)C)C(C)C [Pepstatin A] | 1.07
CN(C)CCC=C1c2ccccc2CCc2ccccc21 [Amitryptiline hydrochloride] | 0.958
CC(=O)[C@H]1CC[C@H]2[C@@H]3CCC4=CC(=O)CC[C@]4(C)[C@H]3CC[C@]12C [Progesterone] | 1.03
CC1(C)S[C@@H]2[C@H](NC(=O)[C@H](N)c3ccccc3)C(=O)N2[C@H]1C(=O)O [Ampicillin trihydrate] | 0.0576 (active)
CC(C)(C)NC[C@@H](O)COc1cccc2c1CCCC2=O [(+) Levobunolol hydrochloride] | 0.973
NCC[C@H](O)C(=O)N[C@@H]1C[C@H](N)[C@@H](O[C@H]2O[C@H](CN)[C@@H](O)[C@H](O)[C@H]2O)[C@H](O)[C@H]1O[C@H]1O[C@H](CO)[C@@H](O)[C@H](N)[C@H]1O [Amikacin hydrate] | 0.0269 (active)
C#C[C@]1(O)CC[C@H]2[C@@H]3CCC4=Cc5oncc5C[C@]4(C)[C@H]3CC[C@@]21C [Danazol] | 0.908
CCn1nc(C(=O)O)c(=O)c2cc3c(cc21)OCO3 [Cinoxacin] | 0.294 (active)
Clc1ccc(C(Cn2ccnc2)OCc2c(Cl)cccc2Cl)c(Cl)c1 (stereo not given) [Isoconazole] | 0.972
CN1C2CCCC1CC(NC(=O)c1nn(C)c3ccccc13)C2 (stereo not given) [Granisetron] | 1.02
O=C(CCCN1CCC(O)(c2ccc(Br)cc2)CC1)c1ccc(F)cc1 [Bromperidol] | 1.02
CC(=O)CC(c1ccc([N+](=O)[O-])cc1)c1c(O)c2ccccc2oc1=O (stereo not given) [Acenocoumarol] | 0.992
CN(C)C/C=C(/c1ccc(Br)cc1)c1cccnc1 [Zimelidine dihydrochloride monohydrate] | 0.972
CNCCc1ccccn1 [Betahistine mesylate] | 0.962
C=CCN1CCCC1CNC(=O)c1cc2nn[nH]c2cc1OC (stereo not given) [Alizapride hydrochloride] | 1
NCCNCCNCCNCCN [Tetraethylenepentamine pentahydrochloride] | 0.971
CC[C@H](C)C(=O)O[C@H]1C[C@@H](C)C=C2C=C[C@H](C)[C@H](CC[C@@H]3C[C@@H](O)CC(=O)O3)[C@H]21 [Lovastatin] | 0.984
CC(COc1ccccc1)N(CCCl)Cc1ccccc1 (stereo not given) [Phenoxybenzamine hydrochloride] | 1.01
Nc1nc(=O)c2nc(CNc3ccc(C(=O)N[C@@H](CCC(=O)O)C(=O)O)cc3)cnc2[nH]1 [Folic acid] | 0.978
Nc1nc(=O)n([C@@H]2CS[C@H](CO)O2)cc1F [(-) Emtricitabine] | 0.97
Nc1nc2c(ncn2COC(CO)CO)c(=O)[nH]1 [Ganciclovir] | 0.989
Nc1nc2n[nH]nc2c(=O)[nH]1 [Azaguanine-8] | 0.992
CC(=O)OC[C@H]1O[C@@H]([S-])[C@H](OC(C)=O)[C@@H](OC(C)=O)[C@@H]1OC(C)=O.CCP(CC)CC.[Au+] [Auranofin] | 0.189 (active)
O=C(O)CCNC(=O)c1ccc(/N=N/c2ccc(O)c(C(=O)O)c2)cc1 [Balsalazide disodium salt] | 1.07
C[C@H]1[C@H](NC(=O)/C(=N\OC(C)(C)C(=O)O)c2csc(N)n2)C(=O)N1S(=O)(=O)O [Aztreonam] | 0.0582 (active)
CN(C)CC/C=C1\c2ccccc2CSc2ccccc21 [Dosulepin hydrochloride] | 0.865
NS(=O)(=O)c1cc2c(cc1Cl)N=CNS2(=O)=O [Chlorothiazide] | 1.01
